EWS-Fli inh: inhibitors of EWS/Fli oncoprotein transcriptional activity; A673 NR0B1-luciferase reporter, viability-normalised; inhibition, % at 12.6 µM; 0.67% of 350,000 active; AID 651661;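 active means mean inhibition of at least 50% after viability correction, with every replicate also passing that limit; inconclusive means mean reaches 50% but only one of two replicates passes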;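 further: firefly luciferase signal divided by Alamar Blue viability fluorescence both relative to DMSO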
EBV LMP1 NFkB: reduces LMP1-driven NF-kappaB luciferase signal | 0.69% of 350,000 active | AID 504558 | inhibition, % at 12.5 µM | LMP1-induced NF-kappaB luciferase reporter cells, luminescence; in the data active means inhibition above about 41%; inconclusive means no clear call, values can overlap the other calls
PAX8 inh HTS: inhibitors of PAX8 transcriptional activity in RMG-I cells. RMG-I TPO-luciferase reporter, SteadyGlo, 24 h. inhibition, % at 12.6 µM. 1.2% of 360,000 active. AID 652154;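 active means mean replicate inhibition at least 60% with every replicate also reaching 60%; inconclusive means only one of the two criteria is met; inactive means mean below 60% and not all replicates reaching 60%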;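 further: luciferase light reporting Pax8 driven TPO promoter activity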
LGR2 antag: inhibitors of bursicon-induced Drosophila LGR2 receptor cAMP signaling; inhibition, % at 9.99 µM; HEK293 LGR2, CRE-luciferase, bursicon-stimulated, 4 h; 0.35% of 380,000 active;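 active means drop in luminescence signal, shown as inhibition above about 50% in the replicate tests, limit read from the data, passing the limit was not always enough; inconclusive means probably only some replicates passing the limit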;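 further: agonist challenge used bursicon conditioned medium at about half maximal strength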
TROY signal inh: blocks TROY-dependent signaling in reporter cells; inhibition, % at 10 µM; AID 1347056; 0.98% of 360,000 active; Q293 LMP1-TROYcd NF-kB luciferase reporter, 4 h;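 active means compounds whose plate-normalised and pattern-corrected inhibition of the luciferase reporter signal at the single screening dose is 50% or more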
TWEAK Fn14 block: blocks TWEAK-Fn14 interaction in a reporter cell assay; inhibition, % at 10 µM; AID 1159606; TWEAK-stimulated Fn14 reporter cells, luciferase luminescence, 8 h; 2% of 360,000 active; in the data active means inhibition above about 50%
Numbers stand for hits; - = inactive; ? = inconclusive; . = no result given; ! = a repeat was not active. The list is not random: actives were taken first. Their share in the collection is about 3.2%.

SMILES | EWS-Fli inh | EBV LMP1 NFkB | PAX8 inh HTS | LGR2 antag | TROY signal inh | TWEAK Fn14 block
N#Cc1cccc(C=C(C(=O)c2ccccc2)c2ccccc2)c1 | - | . | - | - | - | 63.9
CO[C@@H]1CC[C@H]2CCN(C)C(=O)C[C@@H](c3ccccc3)CN(C)C(=O)c3cccc(C#N)c3OC[C@@H]1O2 | - | . | - | - | . | .
CC(=O)N1[C@@H]2c3ccc(-c4ccncc4)c(=O)n3C[C@@H]2[C@@H](CO)[C@@H]1C(=O)NCc1ccccc1Cl | - | . | . | - | . | .
O=C(C[C@@H]1CC[C@@H]2[C@H](COC[C@@H](O)CN2Cc2cccc(C(F)(F)F)c2)O1)NCc1ccc(F)cc1 | - | . | - | - | . | .
O=C(c1[nH]c(C(F)(F)F)nc1-c1ccccc1)N1CCN(c2cccc(C(F)(F)F)n2)CC1 | 55 | . | - | - | - | -
COc1cccc(-c2ccc(C3[C@@H]4CN(Cc5cccc(F)c5)C[C@H]3N4)cc2)c1 (stereo not given in full) | - | . | 75! | - | . | .
C[C@H](CO)N1C[C@H](C)[C@H](CN(C)C(=O)Nc2ccc3c(c2)OCO3)Oc2ncc(-c3cncnc3)cc2C1=O | - | . | . | - | . | .
O=C(O)CCCNS(=O)(=O)c1ccc2ccccc2c1 | . | - | - | . | - | -
CN(C)S(=O)(=O)c1ccc(C(=O)NCC2CC2(Cl)Cl)cc1 (stereo not given) | - | 43.3 | - | - | - | -
FC(F)(F)c1nc2ccccc2c2nc3ccccc3n12 | - | - | - | - | - | -
C[C@H](CO)N1C[C@H](C)[C@@H](CN(C)S(=O)(=O)c2cn(C)cn2)OCCCC[C@H](C)Oc2ccc(NC(=O)CCCCCC(=O)Nc3ccccc3N)cc2C1=O | - | . | - | - | . | .
Cc1ccc(C(=O)CSc2nc3cc(S(=O)(=O)N4CCOCC4)ccc3o2)cc1 | . | - | - | . | - | -
CC(=O)c1ccc(NC(=S)Nc2ccc(N3CCOCC3)cc2)cc1 | - | - | - | - | 51 | -
CCCC(=O)Nc1ccc2c(c1)C(=O)N(C)[C@H]1CC[C@H](CC(=O)Nc3ccccc3)O[C@@H]1CO2 | - | . | - | - | . | .
Oc1ccc(N=Nc2ccccc2C(F)(F)F)c2cccnc12 | - | 72 | 92 | - | - | -
Cc1ccc(S(=O)(=O)N(C)C[C@@H]2OCCCC[C@H](C)Oc3ccc(NS(=O)(=O)c4ccccc4)cc3C(=O)N([C@H](C)CO)C[C@H]2C)cc1 | - | . | 72.3 | - | . | .
C[C@H](NC(=O)c1nc[nH]c1C(=O)NCc1ccc(CNC(=O)OC(C)(C)C)cc1)c1ccccc1 | - | - | - | - | - | -
Cc1ccc(S(=O)(=O)N2CCCCC2)cc1NCC(=O)Nc1ccc(Br)cc1F | - | - | - | - | 52.6 | 80.0
O=C(/C=C/c1cccs1)Nc1cccc(NC(=O)/C=C/c2cccs2)n1 | - | - | - | - | - | 73
COc1cccc(-c2cnc3c(c2)C(=O)N([C@H](C)CO)C[C@H](C)[C@@H](CN(C)C(=O)CN(C)C)O3)c1 | - | . | . | - | . | .
Cc1ccc(-c2nn(-c3ccccc3)cc2/C=N/NC(=O)c2ccc(Br)o2)cc1 | . | - | . | . | - | -
S=c1[nH]nc(-c2cccnc2)n1/N=C/c1ccccc1 | - | - | - | - | - | -
COc1ccc2nc(Nc3nc(CSc4nnnn4-c4ccccc4)cc(=O)[nH]3)nc(C)c2c1 | . | - | . | . | - | 57
Cc1ccccc1NC(=O)CN1C(=O)C2C3CC(C(Br)C3Br)C2C1=O (stereo not given) | - | - | 63 | - | - | -
C[C@@H]1CCCCO[C@H](CN(C)C)[C@@H](C)CN([C@H](C)CO)C(=O)c2cc(NC(=O)Nc3ccc(C(F)(F)F)cc3)ccc2O1 | - | . | - | - | . | .
SMILES | EWS-Fli inh | EBV LMP1 NFkB | PAX8 inh HTS | LGR2 antag | TROY signal inh | TWEAK Fn14 block
O=C(C[C@@H]1CC[C@H]2[C@@H](COC[C@H](O)CN2Cc2ccc(Oc3ccccc3)cc2)O1)Nc1nccs1 | - | . | 66 | - | . | .
CCn1c(SCC(=O)N/N=C/c2ccc(C)o2)nnc1-c1ccc(C)cc1 | . | - | - | - | - | 60.9
COc1ccc(S(=O)(=O)N(C)C[C@@H]2OCCCC[C@@H](C)Oc3ccc(NC(=O)CCCN(C)C)cc3C(=O)N([C@@H](C)CO)C[C@H]2C)cc1 | - | . | - | - | . | .
CSc1n[nH]c2nc3c(c(=O)n12)C1(CCCCC1)Cc1ccccc1-3 | - | - | - | - | - | -
C/C=C/c1ccc([C@H]2[C@@H](CO)N(C(=O)C3CCC3)[C@H]2CNC(=O)CN(C)C)cc1 | - | . | . | - | . | .
CCc1cc(C(=O)N2CCN(c3ncc(C(F)(F)F)cc3Cl)CC2)sc1C | - | - | - | - | - | 56
